# PubChem BioAssay (NCI)
# About 83,000 compounds went through this panel and 20% of them were active in at least one assay; those are over-represented in the sample as a whole.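 Single-dose data. Exposure time 48 hours. Values below 10 considered active.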 The source made the active and inactive calls.
# System: HCC-2998 colon
# Experiment: NCI-60 one-dose screen, 48 h (100 = growth as untreated, 0 = no growth, -100 = all killed)
# Details: 10 µM unless noted
row,SMILES,growth
1,N/N=C(\C(=N\N)c1ccccc1)c1ccccc1,99.8% (inactive)
2,C=C(C)[C@@H]1CC[C@]2(C(=O)NS(=O)(=O)c3ccccc3)CC[C@]3(C)[C@H](CC[C@@H]4[C@@]5(C)CC[C@H](OC(=O)NS(=O)(=O)c6ccccc6)C(C)(C)[C@@H]5CC[C@]43C)[C@@H]12,-8.69% (active)
3,O=[N+]([O-])c1ccc(N/N=C/c2ccccc2O)nc1,14.7% (inactive)
4,CN1C(=O)N(C)C2C1NN=c1s/c(=C\c3ccc(C(F)(F)F)cc3)c(=O)n12 (centres undefined),54.9% (inactive)
5,CC(C)c1ccc(-c2cnc3nonc3n2)cc1,61.1% (inactive)
6,COc1ccc(N=C2CSc3nnc(-c4cc(F)c(Cl)cc4Cl)n3N2)cc1,-71.4% (active)
7,O=C(Cc1ccc([N+](=O)[O-])cc1)Oc1ccccc1,106% (inactive)
8,CN(C)c1ccc(/C=C\c2cccc[n+]2C)cc1,35.7% (inactive)
9,COc1cccc(NC(=O)OC(C)C)c1,96.7% (inactive)
10,COC(=O)c1ccc2c(c1)nc(-c1ccc(Cl)cc1)n2-c1cc(C(C)(C)C)[nH]n1,68.1% (inactive)
11,CCOC(=O)c1cc(C(=O)OCC)c(C)nc1C,103% (inactive)
12,O=C(Nc1cccc(C2=NCCN2)c1)c1ccc(N=Nc2ccc(C(=O)Nc3cccc(C4=NCCN4)c3)cc2)cc1,79.4% (inactive)
13,Cc1c(C(=O)CCl)c(=O)n(-c2ccccc2)n1C,85.9% (inactive)
14,O=C1/C=C/[C@@H](O)[C@@H]2C[C@@H](O)C[C@H]2/C=C/CCC[C@H]([C@@H](O)CO)O1,84.6% (inactive)
15,CC(=O)N1N=C(C2C(=O)N(C)C(=O)N(C)C2=O)CC1c1ccccc1C(=O)O (centres undefined),113% (inactive)
16,O=C1Nc2ccc(Cl)cc2/C1=C\c1c(-c2ccc(F)cc2)nc2ccccn12,44.7% (inactive)
17,O=C(O/C(=C/c1ccccc1)C(F)(F)F)c1ccccc1,102% (inactive)

row,SMILES,growth
1,COC(=O)c1ccc2c(c1)nc(-c1cc3ccccc3[nH]c1=O)n2-c1cc(C(C)(C)C)[nH]n1,-10.1% (active)
2,O=c1c2cc(Br)cc(Br)c2nc(-c2ccc(Cl)cc2)n1/N=C/c1cccc(F)c1,84% (inactive)
3,CCOC(=O)Nc1ccc2nc(N3CCCCCC3)sc2c1,50.3% (inactive)
4,COC(=O)CSc1ccc(Cl)cc1,97.4% (inactive)
5,COc1ccc(C(=O)N2N=C(c3ccc(F)cc3)CC2c2cn(-c3ccccc3)nc2-c2ccccc2)cc1 (centres undefined),85.7% (inactive)
6,N=c1nc(N2CCCCC2)cc(N)n1O,105% (inactive)
7,COc1ccc(C2NC(=O)c3cc4c(cc3N2)OCO4)cc1 (centres undefined),9.52% (active)
8,O=C1OCC2=C1C(c1ccccc1)c1cc3c(cc1N2CCO)OCO3 (centres undefined),24.5% (inactive)
9,COc1ccc(/C=C/c2nc(NCCCN(C)C)c3ccccc3n2)cc1,28.3% (inactive)
10,c1ccc(CCn2cccc2)nc1,96.7% (inactive)
11,Nc1cc(C(=O)O)cc(C(=O)O)c1,121% (inactive)
12,Fc1ccc(-c2nc(-c3ccc(-c4nc5ccc(F)cc5[nH]4)cc3)no2)cc1,82.2% (inactive)
13,N=C(N)c1ccc(NCCNc2ccc(C(=N)N)cc2)cc1,119% (inactive)
14,COc1ccc(CC2c3cc(OC)c(OC)cc3CC[N+]2(C)CCC(=O)OCCCCCOC(=O)CC[N+]2(C)CCc3cc(OC)c(OC)cc3C2Cc2ccc(OC)c(OC)c2)cc1OC (centres undefined),105% (inactive)
15,C=CCN(CC#N)CC=C,118% (inactive)
16,O=C1Nc2ccccc2/C1=C\c1nc(C2CCN(S(=O)(=O)c3ccc(F)cc3)CC2)n2ccccc12,59.8% (inactive)
17,COc1ccc(Nc2nc(N)nc3c(=O)[nH]ccc23)cc1,107% (inactive)
